# Sampled rows, rich in hits. Any-hit rate of the full collection: about 19%.
# ELG1 DNA repair = blocks ELG1-dependent DNA repair in HEK293T cells; Potency, µM (titrated, usually from 46.1 µM), for inactives: at the highest dose activity change, negative = inhibition, actives largely listed as inhibitors; 330,000 compounds, 2.3% hits; AID 504467; HEK293T ELG1-luciferase reporter, luminescence, 16 h; DNA damage induced by 5-fluorouridine; further: potency means the concentration at half of the fitted maximal effect; nearly all actives have a fitted effect of over 55% in size
#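 Step one: seed 2,000 cells per well. Step two: pin-transfer compound or DMSO alongside 5-fluorouridine. Step three: incubate 16 hr, 37 °C, 5% CO2. Step four: add ONE-Glo, wait 30 min, read luminescence.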
# TDP1 block = TDP1 (human) enzyme inhibition | Q9NUW8 | recombinant TDP1, AlphaScreen DNA substrate cleavage | Potency, µM (series often up to 130 µM), for inactives: at the highest dose activity change, negative = inhibition, most hits filed as inhibitors | 350,000 compounds, 0.28% hits; further: potency means the concentration at half of the fitted maximal effect; nearly all actives have a fitted effect of over 40% in size
# Target sequence (Q9NUW8 whole entry, looked up): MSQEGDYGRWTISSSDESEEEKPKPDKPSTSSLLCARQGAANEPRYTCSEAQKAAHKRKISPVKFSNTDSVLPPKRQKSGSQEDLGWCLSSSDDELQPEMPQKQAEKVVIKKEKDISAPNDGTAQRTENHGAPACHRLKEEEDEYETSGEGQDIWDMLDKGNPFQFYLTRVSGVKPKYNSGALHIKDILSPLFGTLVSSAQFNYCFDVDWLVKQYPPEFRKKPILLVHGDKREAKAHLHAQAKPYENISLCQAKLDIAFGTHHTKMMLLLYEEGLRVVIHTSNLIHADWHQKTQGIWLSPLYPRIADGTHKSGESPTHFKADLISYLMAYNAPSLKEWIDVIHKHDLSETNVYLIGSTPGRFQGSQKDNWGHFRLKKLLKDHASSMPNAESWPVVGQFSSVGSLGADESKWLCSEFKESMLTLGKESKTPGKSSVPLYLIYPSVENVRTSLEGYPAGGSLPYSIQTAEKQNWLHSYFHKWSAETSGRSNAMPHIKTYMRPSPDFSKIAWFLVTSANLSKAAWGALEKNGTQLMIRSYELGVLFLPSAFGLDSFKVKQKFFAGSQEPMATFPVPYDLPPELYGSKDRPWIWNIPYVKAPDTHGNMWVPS
#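 Steps: enzyme plus compound, 15 min RT; add biotin/phosphotyrosine-FITC oligonucleotide (15 nM final), react 5 min; add donor/acceptor beads (10 ug/ml final), 10 min; read AlphaScreen. Tdp1 at 1 nM final.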
# Giardia killer = Giardia lamblia killing. Giardia lamblia trophozoite viability. activity change, % at 7.66 µM, hits read low. 340,000 compounds, 0.15% hits. AID 540267; in the data active means activity change below about -80%; inconclusive means between about -30% and that limit;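 further: parasites exposed to compound for two days anaerobically before the ATP read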
#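 Luminescent ATP signal served as the viability read-out, measured 15-30 min after adding ATP detection reagent to trophozoites that had been incubated with compounds for 48 hrs at 37 deg C anaerobically at 100 cells/well.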
# DT40 TDP1 no CPT = qHTS for Inhibitors of human tyrosyl-DNA phosphodiesterase 1 (TDP1): qHTS in cells in absence of CPT. DT40 Tdp1-/- hTDP1 cells, no CPT, ATP luminescence, 48 h. Potency, µM (highest dose often 46.2 µM), for inactives: at the top dose activity change, negative = growth inhibition, most hits filed as inhibitors. 420,000 compounds, 15% hits. AID 686978, 2013; further: potency means the concentration at half of the fitted maximal effect; nearly all actives have a fitted effect of over 55% in size
#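 Camptothecin absent (DMSO only). Human TDP1-complemented DT40 knockout cells, 400 cells/well, 37 °C for minimum 48 hr; ATP measured via CellTiter-Glo, 30 min dark incubation, luminescence.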
# TDP1 cell CPT = DT40-hTDP1 cell growth loss with CPT; chicken DT40 Tdp1-/-;hTDP1 cells + 20 nM CPT, ATP luminescence, 48 h; Potency, µM (doses to about 46.2 µM), inactives show at the top dose activity change, negative = growth inhibition, hits mostly inhibitors; 420,000 compounds, 12% hits; AID 686979; further: potency means the concentration at half of the fitted maximal effect; nearly all actives have a fitted effect of over 55% in size
#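 Chicken DT40 Tdp1-/- cells stably complemented with human TDP1 were seeded at 400 cells/well in medium containing 20 nM camptothecin, exposed to pin-transferred compounds, and grown at 37 °C for at least 48 hr. Viability was read as ATP luminescence.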
# IL1B secr inh = inflammasome signaling inhibition, IL-1 beta readout. AID 743279. 360,000 compounds, 4.7% hits. activity change, % at 57.5 µM. THP-1 LPS/ATP IL-1B secretion, AlphaLISA, 16 h; hits give low values; in the data active means activity change below about -50%; inconclusive means mostly about -30% to -49%
#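 Secreted IL-1B measured by AlphaLISA bead assay after 16 h compound exposure of THP-1 cells; compounds (final up to 57.5 uM) added 1 h before LPS (250 ng/mL) and ATP (1.25 mM) stimulation; lower signal means less secretion.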
# Active calls of the source: *; i = inactive; ? = inconclusive; · = not tested or not shown; [ ] = another dose, or the depositor's remark. Unless noted, the call rests on the fitted dose curve; in most records, active means well fitted curve in the direction sought with a large enough effect; inconclusive means small, poorly fitted or top-dose-only effect, or another doubt; inactive means no such curve, though single readings can be large; an effect the other way counts as inactive or inconclusive. On the % scale 0 is the no-effect control and ±100 the full control effect.
SMILES,ELG1 DNA repair,TDP1 block,Giardia killer,DT40 TDP1 no CPT,TDP1 cell CPT,IL1B secr inh
COc1ccc(CNCc2ccc3c(c2)OCO3)cc1Br,0.3%,·,2.9,16.4µM*,?,-23.1
COc1cccc(Oc2nnnn2-c2ccccc2)c1,?,1.0%,22.1,3.9%,0.3%,-25.3
CCC1Oc2ccc(C)cc2N(CC(=O)NCc2cccc(OC)c2)C1=O (configuration not stated),-21.1%,5.9%,8.4,10.3µM*,?,-8.0
Cc1ccc(S(=O)(=O)N2CCC(=O)N([C@H](COCc3ccc(Cl)cc3Cl)Cc3ccccc3)CC2)cc1,·,·,·,23.1µM*,?,6.9
O=C(/C=C/c1ccncc1)c1cc(Cl)ccc1O,9.5%,11.4%,9.3,?,-18.8%,-66.8*
Cc1cccc(Cn2cnc3c(cnn3-c3ccc(Cl)cc3)c2=O)c1,·,-5.1%,·,?,?,·
COc1ccc(-c2nc(C#N)c(NCCc3ccccc3)o2)cc1,?,0.0%,-10.3,14.1µM*,14.6µM*,-3.8
COC(=O)c1c(NC(=O)c2ccccc2)sc(C(N)=O)c1C,-7.6%,2.4%,7.7,?,-0.6%,40.2
O=C(Nc1nc(-c2ccccc2)cs1)C1CCCCN1S(=O)(=O)c1ccccc1 (configuration not stated),?,9.8%,-9.4,23.1µM*,25.9µM*,-8.3
CCN(CC)C(=O)c1ccccc1NC(=O)c1cccc(S(=O)(=O)N(CC)CC)c1,-21.0%,1.3%,25.7,-10.2%,-16.2%,-16.2
CC(C)(C)c1ccc(OCCC(=O)NCC(c2cccs2)N2CCOCC2)cc1 (configuration not stated),-7.6%,-2.6%,-8.9,?,-16.1%,15.0
Nc1nonc1OCCN1CCN(c2ccc([N+](=O)[O-])c3cccnc23)CC1,?,·,?,?,23.1µM*,4.4
Cc1nc2ccc(NC(=O)Cc3ccc(Br)cc3)cc2s1,?,·,-5.1,-10.4%,-17.8%,-10.9
Cn1c(=O)oc2cc(S(=O)(=O)N3CCCC(C(=O)NCc4ccc(F)cc4)C3)ccc21 (configuration not stated),·,-3.8%,·,?,?,·
C/C(=N\NC(=O)c1cc2ccccc2cc1O)c1cc2ccccc2o1,?,8.2%,4.5,14.6µM*,?,100.9
Cc1ccc2nc(N(CCCN(C)C)C(=O)COc3ccc(Cl)cc3)sc2c1,20.6%,9.2%,26.2,20.6µM*,?,-28.4
COCCN1CCN(C(=O)c2cnn(-c3ncc4c(n3)-c3ccc(OC)cc3CC4)c2C2CC2)CC1,·,·,·,-16.6%,6.5%[9.04 µM],·
O=[N+]([O-])c1ccc(NCCO)c(OCCO)c1,·,18.3%,·,·,·,·
CCc1nnc(NC(=O)CSc2ccc(-c3nc4ccccc4[nH]3)cn2)s1,?,2.0%,0.6,-24.7%,-13.8%,13.7
Cc1cccc(OCC(=O)N2CCC(c3ccccc3)C2)c1 (configuration not stated),?,2.3%,8.5,-16.5%,-26.1%,-16.0
CCOc1ccc(S(=O)(=O)N2CCN=C2c2ccccc2)c(C)c1C,-11.1%,1.6%,-27.6,23.1µM*,16.4µM*,i
CCOC(=O)/C=C1\CN(Cc2cc(OC)c(OC)c(OC)c2)S(=O)(=O)c2ccc(C(F)(F)F)cc21,?,·,0.6,11.6µM*,23.1µM*,-25.8
CCOC(=O)C1CCCN(C/C(O)=C(\C#N)c2nc(-c3ccccc3)cs2)C1 (configuration not stated),16.5%,4.1%,-19.7,-10.7%,-13.6%,21.5
CC1CCCCN1C(=O)Cn1ncc2c3ccccc3n(Cc3ccccc3F)c2c1=O (configuration not stated),·,0.0%,·,9.2µM*,9.2µM*,·
COC(=O)CCCCC1SCC2NC(=O)NC21O (configuration not stated),4.1%,14.1%,-0.6,-27.2%,-0.5%,-113.0*
SMILES,ELG1 DNA repair,TDP1 block,Giardia killer,DT40 TDP1 no CPT,TDP1 cell CPT,IL1B secr inh
CCOC(=O)C1CCN(c2nc3cc(OC)ccc3cc2C#N)CC1,?,9.3%,-10.5,-13.9%,-17.1%,8.8
O=C(NCCc1ccccc1)c1ccc2nc(N3CCOCC3)sc2c1,28.6%,·,-8.1,?,-7.1%,8.0
CCOC(=O)c1c(CSC(=N)N)n(-c2ccccc2)c2cc(Br)c(OC(C)=O)cc12,?,4.8%,-16.9,18.4µM*,?,·
Cc1cc(S(=O)(=O)n2ccnc2C(C)C)cc([N+](=O)[O-])c1C,·,-0.6%,·,-2.8%,1.7%,·
CCN(C(=O)COc1ccccc1)C1CCCCC1,7.0%,0.0%,-4.9,?,20.6µM*,-13.8
Cc1ccc(NC(=O)C2(C)CCN2C(=O)Cc2ccc(-c3ccccc3)cc2)cc1 (configuration not stated),·,·,·,16.4µM*,16.4µM*,-1.3
Cc1ccc(OCC(=O)Nc2ccc3nc(SCC(=O)N4CCOCC4)sc3c2)cc1,·,-3.6%,·,20.6µM*,?,·
CCc1nn2c(=O)cc(COC(=O)c3ccc(NC(=O)C4CCCCC4)cc3)nc2s1,·,3.8%,·,18.4µM*,?,·
CCC(=O)N1CCN(c2ccccc2NC(=O)Cc2ccc(Cl)cc2)CC1,-2.1%,1.1%,-8.1,23.1µM*,-14.9%,0.0
CCOC(=S)SCc1cn2ccccc2n1,19.8%,7.4%,-8.8,-14.3%,0.0%,?
CC(=O)c1cc(C#N)c(SCC(=O)OC(C)(C)C)nc1C,12.2%,0.9%,-3.1,?,20.6µM*,-25.4
COCCn1c(C)cc(C(=O)COC(=O)c2ccc(S(=O)(=O)N(C)C)cc2)c1C,8.0%,0.2%,14.4,-3.5%,-7.3%,13.5
CC1(NC(=O)N2CCCCC2)CCS(=O)(=O)C1 (configuration not stated),4.3%,2.0%,-4.1,-4.7%,-11.8%,6.0
O=C(NC(NC(=S)N1CCOCC1)C(Cl)(Cl)Cl)c1ccc(Cl)cc1 (configuration not stated),?,-1.8%,-5.6,4.11µM*,3.66µM*,1.3
C[C@@H](C(=O)NCc1c(F)cccc1Cl)N1C(=O)N2CCc3c([nH]c4ccccc34)[C@@]2(C)C1=O,?,·,-7.9,20.6µM*,18.4µM*,-11.8
CC(C)OC(=O)C(C(=O)C(F)(F)F)c1cc(NS(=O)(=O)c2ccc3c4c(cccc24)C(=O)N3)ccc1O (configuration not stated),·,·,·,?,11.6µM*,·
Cc1c(C(=O)N2CCC2(C)C(=O)O)oc2ccccc12 (configuration not stated),·,·,·,-26.0%,1.3%,?

# Screens as filed in PubChem BioAssay.
